According to PubChem BioAssay (NCI):
The panel holds about 83,000 compounds, 20% with a hit somewhere; the sample as a whole holds those more often.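 The test compound was applied at a single concentration to cells in 96-well plates for 48 hours, and percent growth was recorded.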 Calls of active or inactive are those of the source. The calls were made as follows: active = growth percent below 10; inactive = the rest.

test system: SNB-19 CNS; test: NCI-60 one-dose screen, 48 h (100 = growth as untreated, 0 = no growth, -100 = all killed); settings: 10 µM

Row | SMILES | growth
1 | O=C(/C=C/c1ccco1)c1nc2ccccc2n1Cc1ccc(Br)cc1 | 54.4% (inactive)
2 | O=C(/C=C/c1ccco1)c1nc2ccccc2n1Cc1ccc(F)cc1 | 77.7% (inactive)
3 | COc1cc2cc(C(=O)N3C[C@@H](CCl)c4c3cc(OC(=O)N3CCN(C)[C@@H]5CSSC[C@@H]53)c3ccccc43)[nH]c2c(OC)c1OC | -9.25% (active)
4 | C#CC[Se]C(=O)c1ccc2n[se]nc2c1 | 79.9% (inactive)
5 | O=C(/C=C/c1ccc(Cl)cc1Cl)c1nc2ccccc2n1Cc1ccc(F)cc1 | 57.7% (inactive)
6 | O=C(/C=C/c1ccc(Cl)cc1)c1nc2ccccc2n1Cc1ccc(Br)cc1 | 65.9% (inactive)
7 | CCOP(=O)(OCC)C(NC(C)=O)C(=O)SCCN (stereo unspecified) | 96.9% (inactive)
8 | COc1cc2cc(C(=O)N3C[C@@H](CCl)c4c3cc(OC(=O)N3CCN(C)[C@@H]5CSSC[C@H]53)c3ccccc43)[nH]c2c(OC)c1OC | -15.4% (active)
9 | COc1ccc2cc([C@H](C)C(=O)[Se]CCC#N)ccc2c1 | -68.7% (active)
10 | CC12OOC(C)(OO1)C2CCC(=O)OCCNc1ccnc2cc(Cl)ccc12 (stereo unspecified) | 97.6% (inactive)
11 | CC(C)N=C([Se])NC(=O)c1cccs1 | 4.61% (active)
12 | Cc1ccc2[nH]c(=S)n(-c3ccc(F)cc3)c(=O)c2c1 | 90.3% (inactive)
13 | CCOC(=O)C1=C(Nc2ccccc2)C(=O)OC12C(=O)Nc1ccccc12 (stereo unspecified) | 96.4% (inactive)
14 | CC12CCC3(CCC(=O)NCCCNc4ccnc5cc(Cl)ccc45)[C@@](C)(OO[C@]3(C)O1)O2 | 7.99% (active)
15 | CC[C@]12C=CCN3CC[C@@]4(c5ccc(OC)cc5N(C)[C@H]4[C@@](O)(C(=O)OC)[C@@H]1OC(=O)CCCC[P+](C1CCCCC1)(C1CCCCC1)C1CCCCC1)[C@@H]32 | -71.1% (active)
16 | CC(=O)Oc1ccccc1C(=O)[Se]C(=NC(C)C)NC(C)C | -88.5% (active)

Row | SMILES | growth
17 | COCCOCCOCCOc1ccc(-n2cc(CCCN(CCNc3ccnc4cc(Cl)ccc34)C(=O)CCC(=O)O[C@@H]3O[C@@H]4OC5(C)CC[C@H]6[C@H](C)CC[C@@H]([C@H]3C)[C@@]46OO5)nn2)cc1 | 56.3% (inactive)
18 | C[C@H]1[C@@H](CC(=O)N[C@@H](Cc2coc3ccccc23)B(O)O)O[C@@H]2OC3(C)CC[C@H]4[C@H](C)CC[C@@H]1[C@@]24OO3 | 26% (inactive)
19 | COP(=O)(CC(F)(F)C(F)(F)F)OC | 101% (inactive)
20 | CC12OOC(C)(OO1)C2CCC(=O)NCCNc1ccnc2cc(Cl)ccc12 (stereo unspecified) | 98.2% (inactive)
21 | CC[C@]12C=CCN3CC[C@@]4(c5ccc(OC)cc5N(C)[C@H]4[C@@](O)(C(=O)OC)[C@@H]1OC(=O)CCC[P+](c1ccc(C)cc1)(c1ccc(C)cc1)c1ccc(C)cc1)[C@@H]32 | -97.3% (active)
22 | CC(C)N=C([Se])NC(=O)c1ccccc1 | 11.4% (inactive)
23 | CC[C@]12C=CCN3CC[C@@]4(c5ccc(OC)cc5N(C)[C@H]4[C@@](O)(C(=O)OC)[C@@H]1OC(=O)CCC[P+](C1CCCCC1)(C1CCCCC1)C1CCCCC1)[C@@H]32 | -60% (active)
24 | CC1=C(COCCOC(=O)c2ccc(S(=O)(=O)F)cc2)C2=C(C)C3(CC3)[C@@](C)(O)C(=O)C2=C1 | -10.6% (active)
25 | CC[C@]12C=CCN3CC[C@@]4(c5ccc(OC)cc5N(C)[C@H]4[C@@](O)(C(=O)OC)[C@@H]1OC(=O)CCCC[P+](c1ccc(OC)cc1)(c1ccc(OC)cc1)c1ccc(OC)cc1)[C@@H]32 | -95.7% (active)
26 | CC1=C(CCC=NNC(N)=O)C2=C(C)C3(CC3)[C@@](C)(O)C(=O)C2=C1 | -38.6% (active)
27 | CC[C@@]12CC(C(=O)OC)=C3Nc4cc5c(cc4[C@@]34CCN(C[C@H]3O[C@H]31)[C@@H]24)[C@@H]1[C@H](O5)[C@@H](O)[C@@]2(CC)CC(C(=O)OC)=C3Nc4cc(OC)ccc4[C@@]34CCN1[C@@H]24 | 21.3% (inactive)
28 | CCOP(=O)(CC(F)(F)C(F)(F)F)OCC | 95.7% (inactive)
29 | CC1=C2C(=C[C@@](C)(COP(=O)(Oc3ccccc3)Oc3ccccc3)[C@@H]2O)C(=O)[C@@](C)(O)C12CC2 | -17.5% (active)
30 | CC(=O)Oc1ccccc1C(=O)NC([Se])=NC1CCCCC1 | 12.3% (inactive)
31 | C[C@H]1[C@H](OC(=O)CCC(=O)N(CCCc2cn(-c3ccc(CN4CCOCC4)cc3)nn2)CCNc2ccnc3cc(Cl)ccc23)O[C@@H]2OC3(C)CC[C@H]4[C@H](C)CC[C@@H]1[C@@]24OO3 | 50.9% (inactive)
